From PubChem
This is a sample that favours compounds with a hit; in the whole collection about 3.9% have one here.
Yeast superoxide: lowers age-related superoxide in aged yeast cells; S. cerevisiae aged cells, superoxide DHE fluorescence; stronger effect = lower value; superoxide response (% of plate mean), % at 10 µM; 0.18% of 330,000 active; AID 2690;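 active means superoxide response under a set limit, about three screen SD below normal, cut at about 65% in these data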;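 further: yeast aged for seven days with compound at 30 °C before DHE staining; 100% = average MFI of all compound-treated wells on the plate with controls excluded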
AHR activator: human AHR activation; P35869; AHR-responsive luciferase reporter cells, luminescence; activation, % at 5 µM; 2.5% of 320,000 active; in the data active means activation above about 47%;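 further: 0% = vehicle wells and 100% = reference agonist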
PLC-gamma1 inh: blocks human PLC-gamma1 enzyme activity | purified PLC-gamma1, fluorogenic substrate, fluorescence | inhibition, % at 12.2 µM | 0.84% of 370,000 active | AID 720700
PLC-beta3 inh: PLC-beta3 (human) inhibition, primary screen | Q01970 | Purified PLC-beta3, fluorogenic substrate, fluorescence | inhibition, % at 12.2 µM | 0.18% of 370,000 active; in the data active means inhibition above about 11%;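 further: 0% = median of compound wells on plate and 100% = full blocker control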
sPLA2-III inh: Blocks human group III sPLA2 activity | AID 743126 | QFRET BODIPY PC-A2 liposome hydrolysis, fluorescence | Q9NZ20 | 0.56% of 370,000 active | inhibition, % at 12.2 µM;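 active means inhibition above mean plus 3 SD of compounds lying within the high and low control bounds, cut at about 19% in these data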;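 further: 0% = median of test compound wells and 100% = no enzyme DMSO wells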
Target sequence (Q9NZ20 whole entry, looked up): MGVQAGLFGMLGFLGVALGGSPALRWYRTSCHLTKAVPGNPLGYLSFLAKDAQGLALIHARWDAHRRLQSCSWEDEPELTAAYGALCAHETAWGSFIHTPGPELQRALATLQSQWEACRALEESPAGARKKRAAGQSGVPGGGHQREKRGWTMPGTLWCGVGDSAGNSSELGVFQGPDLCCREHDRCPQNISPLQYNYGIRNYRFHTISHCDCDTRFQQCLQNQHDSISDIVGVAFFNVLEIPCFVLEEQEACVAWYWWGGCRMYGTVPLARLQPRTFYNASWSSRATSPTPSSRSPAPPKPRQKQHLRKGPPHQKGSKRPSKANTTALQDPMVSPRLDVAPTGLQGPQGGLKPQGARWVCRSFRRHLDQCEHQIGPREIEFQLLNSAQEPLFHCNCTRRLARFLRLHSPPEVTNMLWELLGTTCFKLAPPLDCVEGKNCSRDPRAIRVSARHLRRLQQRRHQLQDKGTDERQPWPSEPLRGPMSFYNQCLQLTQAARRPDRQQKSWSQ
HIF activator: HIF pathway transcriptional activation | U2OS HRE-luciferase reporter, luminescence; normalized: DMSO 0%, desferrioxamine 100% | 0.32% of 300,000 active | activation, % at 7.5 µM (by protocol) | AID 1910;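 active means mean activation of at least 10% of the iron chelator positive control signal, with at least half of replicates also reaching 10%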
PLCgamma1 ctr: PLC-gamma1 inhibition, counter-screen for PLC-beta3 hits | shares compounds with PLC-gamma1 inh | purified PLC-gamma1, fluorogenic substrate, fluorescence | inhibition, % at 12.3 µM | 3.1% of 3,300 active
PLCbeta3 conf: human PLC-beta3 inhibition, confirmation; inhibition, % at 12.3 µM; AID 743261; purified PLC-beta3, fluorogenic substrate fluorescence; shares compounds with PLC-gamma1 inh; 1% of 3,300 active; in the data active means inhibition above about 11%
* = called active by the depositor; x = no result shown. Unless noted, no stated cut-off is given here; in the data, active means inhibition above about 9.5%; inactive means the rest.

SMILES	Yeast superoxide	AHR activator	PLC-gamma1 inh	PLC-beta3 inh	sPLA2-III inh	HIF activator	PLCgamma1 ctr	PLCbeta3 conf
O=C(OCC(=O)c1c[nH]c2ccccc12)c1ccco1	80.1	9.5	6.4	10.8*	-3.5	2.8	-7.7	-2.9
Cc1cc(C)c(C(=O)OCCNC(=O)c2cccnc2)cc1C	86.1	-0.9	-0.8	1.5	-3.9	-0.5	x	x
COC(=O)c1ccccc1NC(=O)Cn1cnc2c1c(=O)n(C)c(=O)n2C	97.8	-2.9	10.3*	-1.4	5.2	-0.2	-9.1	-4.5
NC(=O)c1ccccc1NC(=O)c1ccoc1	98.6	-1.2	-5.7	-13.8	0.8	0.4	x	x
COC(=O)CSc1nc2ccccc2n1CC(=O)N(C(C)C)C(C)C	95.0	-1.2	9.0	13.3*	-1.8	0.3	-6.4	-0.5
O=S(=O)(NCc1ccc(Cl)c(Cl)c1)c1cc(Cl)ccc1N1CC[C@@H](O)C1	x	x	-1.1	-4.7	-18.4	x	x	x
CN1CCC(N(C)C(=O)c2cc(S(=O)(=O)N(C)c3ccccc3)ccc2Cl)CC1	100.6	0.3	6.4	-2.0	8.0	x	x	x
COc1ccc(C(CCN(Cc2ccc(OC)c(OC)c2)C(C)=O)C(C)C)cc1 (stereo not given)	96.8	x	11.1*	-6.4	2.9	-10.7	0.9	0.8
O=C(Nc1c(F)cc(F)cc1Br)c1cccnc1	105.7	1.3	0.1	0.7	4.5	-0.1	x	x
CC(C)C(c1nnnn1Cc1ccco1)N1CCN(c2cccc(Cl)c2)CC1 (stereo not given)	109.4	8.6	12.4*	1.8	-2.6	-7.4	-4.6	-5.8
O=C(OCc1ccccc1Cl)c1cc([N+](=O)[O-])ccc1N1CCOCC1	103.7	1.5	13.9*	2.9	-8.2	0.0	0.3	2.3
COc1ccc(C(=O)N2CCN(CCc3ccccc3)CC2)cc1[N+](=O)[O-]	115.3	1.4	1.0	-7.0	-3.3	-0.1	x	x
CCOC(=O)c1c(C)oc2ccc(OCC(N)=O)cc12	108.7	-0.8	14.9*	11.2*	8.3	0.1	-3.5	-2.8
CCc1[nH]nc(C(=O)N/N=C/c2ccncc2)c1C	99.2	43.8	-2.6	-4.8	6.4	1.3	x	x
O=C(N1CCOCC1)N1CC[C@H]2[C@H](CCCN2Cc2ccccc2)C1	x	x	1.1	-1.4	8.5	x	x	x
CCc1ccc(Nc2nnc(SCC(=O)Nc3cccc(S(=O)(=O)NC4=NCCCCC4)c3)s2)cc1	104.1	3.7	9.7*	2.9	-59.9	1.5	-4.3	-4.2
Cc1sc(NC(=O)c2ccccc2)c(C(=O)c2ccccc2)c1C	121.9	-1.4	2.4	6.6	2.2	0.0	x	x
CSC[C@H]1CN(c2ccc(Br)cc2)C(=O)[C@@H]1CC(=O)Nc1ccccc1	x	x	3.0	4.7	-4.7	x	x	x
COc1cccc(NC(=O)c2cc(-c3cccnc3)nc3c(Cl)cccc23)c1	119.3	24.0	-0.2	0.6	-7.3	0.4	x	x
COCCn1c(N)c(N(Cc2ccccc2)C(=O)C(C)Oc2ccc(Br)cc2)c(=O)[nH]c1=O (stereo not given)	x	x	3.2	0.4	-7.0	x	x	x
CCc1cccc(NC(=O)c2ccc(Cn3nc(C)cc3C)o2)c1	106.2	32.6	9.8*	4.2	-8.5	1.1	-5.9	-0.8
Cc1cccnc1NC(=O)C12CCC(C)(C(=O)O1)C2(C)C (stereo not given)	96.0	-1.8	1.4	-0.2	1.6	0.1	x	x
CCN(CC)C(=O)c1sc(NC(=O)c2ccc(C)c([N+](=O)[O-])c2)c(C#N)c1C	108.2	6.9	11.2*	6.1	4.7	0.1	1.2	4.3
CNC(=O)C1CC(=O)N/C(=N/N=C(\C)c2cccs2)S1 (stereo not given)	119.0	13.0	7.4	11.5*	2.7	0.1	-1.4	0.2
CC(=O)OCC1OC(n2ccc(=O)[nH]c2=O)C(O)C1O (stereo not given)	106.2	3.4	3.8	2.9	-0.5	-0.9	x	x
SMILES	Yeast superoxide	AHR activator	PLC-gamma1 inh	PLC-beta3 inh	sPLA2-III inh	HIF activator	PLCgamma1 ctr	PLCbeta3 conf
C[C@H]1COc2cccc(N3CCC[C@H]3CO)c2S(=O)(=O)N1	x	x	2.2	0.3	7.5	x	x	x
COc1cc(/C=N/NC(=O)C2=NNC(=O)C2C)ccc1O (stereo not given)	91.1	1.9	1.2	-5.8	-4.6	0.1	x	x
CCCCn1c(-c2csc(C(C)C)c2)n[nH]c1=S	107.8	4.8	-3.8	-3.5	2.7	0.2	x	x
COC(=O)[C@]12C[C@H](CC(=O)NCCc3ccccc3OC)C(=O)N(Cc3ccco3)C1=C[C@H](C1CCCC1)O[C@@H]2C	x	x	0.9	-0.3	-19.8	x	x	x
O=C(OC1CCN(c2ncc(C(F)(F)F)cc2Cl)CC1)c1cccc(C(F)(F)F)c1	113.2	-3.1	0.6	1.6	-1.4	0.2	x	x
CN(c1ccccc1)S(=O)(=O)c1cccc(NC(=O)CN2C(=O)NC3(CCCC3)C2=O)c1	x	x	3.8	-4.4	-12.8	x	x	x
CCCCOc1ccc(C(=O)NC2CCCCN(C)C2=O)cc1 (stereo not given)	x	x	1.4	-6.2	-3.6	x	x	x
OCC1OC(n2cnc3c(=S)nc[nH]c32)CC1O (stereo not given)	x	x	10.1*	0.1	11.6	x	-3.0	1.6
Cc1ccsc1C(=O)N1CCCC(C)(C(=O)NS(=O)(=O)C2CC2)C1 (stereo not given)	x	x	9.8*	5.0	3.2	x	-0.2	3.1
CC(CC(=O)Nc1ccc(Br)cc1F)S(=O)(=O)c1ccc2c(c1)NC(=O)CO2 (stereo not given)	87.5	-3.4	12.0*	-8.3	-12.6	-0.9	-6.2	-2.9
CCOc1ccc(/C=C(\C)C(=O)c2c(C)cc(C)[nH]c2=O)cc1	97.0	2.6	12.4*	4.9	7.0	-0.6	1.4	-7.8
CC(=O)OCCCN1c2ccccc2Nc2nnc(-c3ccccc3)cc21	80.5	21.1	8.4	14.3*	-11.0	4.8	-4.6	-0.5
CCN(Cc1ccncc1)C(=O)c1ccc(C)c(S(=O)(=O)N2CCCCC2)c1	105.7	2.8	-2.7	1.9	2.3	x	x	x
CCOC(=O)c1cc(-c2ccccc2)nc2c(O)cccc12	x	x	0.1	3.2	-5.1	x	x	x
COc1ccc(C2C(C(=O)NCCCN3CCOCC3)c3ccccc3C(=O)N2c2ccc(OC)cc2)cc1 (stereo not given)	113.3	-0.4	4.7	11.5*	-12.6	0.1	-3.0	-5.6
CC1(C(=O)Nc2ccc(Cl)c(Cl)c2)CCN1C(=O)C1CCCCC1 (stereo not given)	x	x	16.1*	4.3	2.5	x	-4.8	-3.5
